NADH coupling: inhibitors of enzymes used to reach an NAD/NADH endpoint | IC50, µM (doses to about 10 µM), inactives show at the highest dose inhibition | AID 774 | hit rate 0.02% among 65,000 | coupled PK/LDH NADH assays, four targets;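 active means single-dose screening hits from any of four coupled enzyme assays that gave an IC50 when retested across doses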;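 further: the DPM-DC format reads NADH fluorescence rather than 340 nm absorbance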
Spn MK inh: inhibitors of Streptococcus pneumoniae mevalonate kinase | purified MK, PK/LDH-coupled NADH absorbance 340 nm | inhibition, % at 10 µM | hit rate 0.48% among 65,000 | AID 555;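 active means ranked among the strongest by inhibition in the single 10 µM screen, a fixed top-ranked set picked for dose follow-up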
Abs 340nm: compound absorbs light at 340 nm; compound absorbance at 340 nm, fold over control; fold change at 10 µM; 65,000 tested, under 10 active;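 active means at 10 µM dose, initial 340 nm absorbance at least 2 fold that of control wells; inactive means change under 2 fold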;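 further: initial absorbance extrapolated from kinetic A340 decline of NADH oxidation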
Fluor 339 460: intrinsic fluorescence of library compounds, ex339/em460 – biochemical, MLSMR library, data from DPM-DC assay, artefact control, profiling panel; compound autofluorescence, ex339/em460 nm, NADH buffer; stronger effect = higher value; 1 = no-compound wells, NADH background; fluorescence fold increase at 10 µM; hit rate 5.5% among 65,000;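 active means at 10 µM, mean starting fluorescence two-fold or more over control wells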;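 further: signal is the first read of a kinetic run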
DPM-DC inhibit: S. pneumoniae DPM-DC inhibition | calls only at 10 µM | hit rate 0.49% among 65,000 | purified DPM-DC, PK/LDH coupled NADH fluorescence;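 active means the 320 compounds with the highest percent inhibition in the single-dose primary screen, excluding strongly autofluorescent ones, cut at about 32% in these data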;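 further: kinetic rate of NADH fluorescence loss reporting ADP formed by the decarboxylase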
Spn PMK inh: inhibitors of Streptococcus pneumoniae phosphomevalonate kinase. purified PMK, PK/LDH-coupled NADH absorbance 340 nm. inhibition, % at 10 µM. hit rate 0.49% among 65,000. AID 539;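 active means top-ranked compounds by inhibition in the single 10 µM screen, taking a fixed number of the strongest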;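 further: 0% = full reaction with DMSO carrier and 100% = background rate without enzyme reaction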
Numbers without * were called inactive; i = inactive; x = no result shown; + = active, no number; [ ] = dose if it differs, or a comment. This is a sample that favours compounds with a hit; in the whole collection about 6.8% have one here.

SMILES	NADH coupling	Spn MK inh	Abs 340nm	Fluor 339 460	DPM-DC inhibit	Spn PMK inh
O=c1oc2c(CN3CCCCC3)c(O)ccc2cc1-c1nc2ccccc2[nH]1	8%	12	1	4*	x	4
CN1CCN(Cc2c(O)ccc3c(=O)c(Oc4ccccc4Cl)c(C(F)(F)F)oc23)CC1	9%	15	1.1	1.2	i	13
CC1CCN(c2nc3c(c(=O)[nH]c(=O)n3C)n2CCSc2nc3ccccc3o2)CC1	5%	1	1	1.1	i	15
Cn1c(=O)[nH]c(=O)c2c1nc(N1CCOCC1)n2CCSc1ncccn1	2%	0	1	1.1	i	5
CC1=C(SCCC#N)S/C(=C2\SC(C)=C(SCCC#N)S2)S1	6%	9	1.1	1.1	i	8
Nc1c(C(=O)NC2CC2)c2nc3ccccc3nc2n1-c1ccc2c(c1)OCO2	6%	10	1.1	3.2*	x	2
COc1ccccc1CCn1cnc2c3cc(C)ccc3n(C)c2c1=O	8%	4	1	3.3*	i	0
COc1ccccc1CNC(=O)c1cnc2sccn2c1=O	4%	1	1.1	1.1	i	6
Cn1c(=O)oc2cc(S(=O)(=O)Nc3ccc4c(c3)OCO4)ccc21	9%	8	1	1.1	i	11
Cc1cc(N2CCN(c3nc(N4CCOCC4)nc4ccccc34)CC2)c2ccccc2n1	7%	3	1.1	2.1*	i	6
COc1ccccc1NC(=O)c1oc2ccccc2c1NC(=O)c1cc(OC)c(OC)c(OC)c1	1%	0	1	3.2*	x	3
Cc1cc(C)c2c(n1)nn1c(NCCOCCO)cc(C)nc21	9%	10	1	3.9*	x	7
Cc1cc(O)c(C=Nc2cccc(Cl)c2)c(=O)o1	16%	5	1	0.5	+	0
Cc1cc(C)n(-c2nc3c(c(=O)[nH]c(=O)n3C)n2C(C)C)n1	6%	0	0.98	1.1	i	17
O=C(Nc1ccccc1C(=O)NCC1CCCO1)c1ccco1 (configuration not stated)	2%	7	1	1	i	5
O=C(CC(C(=O)N1CCc2ccccc21)n1ccnc1)N1CCc2ccccc2C1 (configuration not stated)	6%	0	0.98	1.1	i	17
O=C1C(=O)N(CCCn2ccnc2)C(c2cccnc2)/C1=C(/O)c1ccc(Br)cc1 (configuration not stated)	4%	5	1.1	1.1	i	0
COCCNC(=O)C1CCCN(c2nn3c(=O)cc(C)nc3s2)C1 (configuration not stated)	11%	0	1	1	i	33*
O=S(=O)(Nc1ccc2c(c1)OCCO2)c1cnc[nH]1	12%	23	0.99	1	i	14
COC(=O)C1=C(C)OC(N)=C(C#N)C1c1ccccc1F (configuration not stated)	9%	13	1	1.1	i	14
O=c1c2cc(N3CCOCC3)ccc2[nH]c(=S)n1CCCN1CCCC1	8%	8	1	2	i	12
OCCN(Cc1ccccc1)Cc1cccc(C(F)(F)F)c1	13%	37	1.1	1.1	i	1
CCN(CC)C(=O)C1CCCN(Cc2ccccc2F)C1 (configuration not stated)	10%	31	1.1	1.1	i	0
COc1ccc(N(CC(=O)NCc2cccs2)S(=O)(=O)c2cccnc2)cc1	20%	47*	1.1	1	i	10
CNc1oc(-c2cccs2)nc1C#N	2%	0	1.1	2.4*	x	4
SMILES	NADH coupling	Spn MK inh	Abs 340nm	Fluor 339 460	DPM-DC inhibit	Spn PMK inh
COC(=O)c1ccccc1NC(=O)c1cc2ncc(Br)cn2n1	10%	13	1.1	2.1*	i	5
Cc1ccc(NC(=O)CCSc2nnnn2-c2ccc3c(c2)OCO3)cc1C	7%	12	1	1.1	i	5
O=C(O)CC(c1ccc(Cl)cc1)N1C(=O)CCC1=O (configuration not stated)	6%	4	0.97	1.1	i	13
CC1CC(C)CN(Cc2nc3c(c(=O)n(C)c(=O)n3C)n2Cc2ccccc2Cl)C1 (configuration not stated)	2%	9	0.99	1	i	0
Cc1cnc(SCCc2ccncc2)nc1C	6%	16	1.1	1.1	+	3
Cc1ccc(-c2cc(-c3ccc(F)cc3)nc(N)c2C#N)o1	9%	5	1.1	3.7*	x	12
CC12CCC(=O)N1C(C(=O)O)Cc1c2[nH]c2ccccc12 (configuration not stated)	5%	2	1	1.1	i	13
Cc1c(Cc2ccccc2)c(=O)oc2c(C)c(OCc3nn[nH]n3)ccc12	9%	5	1.1	3.9*	x	12
COc1cccc(NC(=O)CC2(CC(=O)O)CCCC2)c1	8%	9	1	1.1	i	16
CCn1c(SC(=O)NC2CCCCC2)nnc1-c1cccs1	18%	11	1	1.9	x	25*
CN1CC2=Cc3ccccc3OC23Oc2ccccc2C=C3C1	3%	4	1	1.2	i	6
CCOC(=O)c1cc(-c2ccncc2)nc2c1c(C)nn2C	12%	4	1	5.1*	x	19
COc1cccc(CNC(=O)C2CCN(S(=O)(=O)N3CC(C)CC(C)C3)CC2)c1 (configuration not stated)	8%	0	1	1	i	24
COc1ccc2[nH]cc(C(=O)CN3CCC(C)CC3)c2c1	3%	8	1	1.1	i	0
CCOc1ccccc1Nc1nc2ccccc2n2cnnc12	13%	10	1.1	2.1*	x	15
Cc1noc(C)c1CSc1nnc(-c2ccccc2F)n1CCc1ccccc1	6%	3	0.99	1	i	14
COc1ccc2nc(NCCCNC(=O)c3cc(OC)c(OC)c(OC)c3)c(C#N)cc2c1	9%	0	1	3.1*	x	17
CC(CN1CCCC1)OC(=O)COc1ccccc1 (configuration not stated)	6%	0	1	1.1	i	19
N#Cc1nc(-c2ccco2)oc1N1CCC(C(N)=O)CC1	13%	11	1	3.9*	x	14
O=C(Nc1cccc(O)c1)c1ccc(Br)c(S(=O)(=O)N2CCCCC2)c1	4%	12	1	1.1	i	0
Cc1cccc(C)c1NC(=O)C(c1ccccc1)N1CCN(C(=O)c2ccco2)CC1 (configuration not stated)	29%	0	0.99	1.1	+	18
O=C1C2CC=CCC2C(=O)N1c1ccc(Cc2ccncc2)cc1 (configuration not stated)	4%	3	0.99	1	i	0
CCOC(=O)c1snc2c(=O)[nH]cnc12	7%	4	1.1	3.7*	x	10
